Assay outcomes (PubChem BioAssay)
Hits are enriched below; roughly 1.6% of the tested compounds scored in any of these assays.
KCNQ2 inh = inhibitors of rat KCNQ2 potassium channel; CHO-K1 KCNQ2, FluxOR thallium flux, 20 min; hits give low values; B-score at 10 µM; O88943; hit rate 1.1% among 310,000;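 active = fluorescence ratio B-score at most minus 3 library SDs, with starting brightness B-score within 2 library SDs, cut at about -5.5 in these data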
KCNQ2 pot = KCNQ2 (rat) channel potentiation. O88943. CHO-K1 KCNQ2, FluxOR thallium flux fluorescence; hits give high values. B-score at 10 µM. hit rate 0.54% among 310,000;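 active = fluorescence ratio B-score at least 3 SD of library B-scores, with initial fluorescence B-score within 3 of them, cut at about 5.3 in these data; same plate scores as AID 2156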;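 note: B-score of peak minus minimum over baseline fluorescence ratio after K+ and Tl+ stimulus; positive B-score means potentiation of KCNQ2 with more thallium influx and brighter signal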
Kir21 conf inh = confirmation of mouse Kir2.1 potassium channel inhibitors; shares compounds with KCNQ2 pot; Kir2.1-expressing cells, FluxOR thallium flux fluorescence; hits give low values; Tl flux remaining, % of negative control (hits give low values), % at 10 µM; hit rate 41% among 2,300; AID 2032;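 active = Primary-screen hit whose thallium flux fell at least 3 control SD below untreated wells in both duplicates, with normal baseline fluorescence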
Target sequence (P35561 whole entry, looked up): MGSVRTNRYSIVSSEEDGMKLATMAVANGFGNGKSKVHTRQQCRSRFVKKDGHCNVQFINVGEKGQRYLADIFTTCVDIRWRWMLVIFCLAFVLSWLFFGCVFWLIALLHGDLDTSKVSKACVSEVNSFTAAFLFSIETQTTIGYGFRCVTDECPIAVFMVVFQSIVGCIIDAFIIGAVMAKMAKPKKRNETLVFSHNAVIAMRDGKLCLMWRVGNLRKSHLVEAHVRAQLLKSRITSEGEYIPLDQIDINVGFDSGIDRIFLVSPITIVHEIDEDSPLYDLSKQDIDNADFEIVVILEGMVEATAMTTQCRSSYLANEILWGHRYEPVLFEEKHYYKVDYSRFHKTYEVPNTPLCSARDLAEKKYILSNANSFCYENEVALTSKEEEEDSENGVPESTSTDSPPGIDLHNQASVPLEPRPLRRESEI
HEK293 ctr = parental HEK293 activity in Kir2.1 inhibitor counter-screen; shares compounds with KCNQ2 pot; parental HEK293 cells, FluxOR thallium flux fluorescence; 0% = unstimulated blank wells; FluxOR signal as % of negative control (100 = no effect), % at 10 µM; hit rate 19% among 2,300; AID 2105;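 active = dye signal at least 3 control SD above or below untreated wells in both duplicates, raw fluorescence within 3, either direction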;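 note: percent is based on the flux ratio of peak minus minimum fluorescence over baseline F0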
CHO-K1 ctr = counter-screen for KCNQ2 potentiators: effect in parental CHO-K1 cells; shares compounds with KCNQ2 pot; FluxOR thallium flux fluorescence; zero = vehicle mean+3SD, 100% = vehicle-minus-blank window; activity increase over 3SD of controls, % at 10 µM; hit rate 43% among 1,200; AID 2282;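 active = signal rise of at least 3 SD above the untreated control mean, in both duplicate wells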;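 note: counter screen of KCNQ2 potentiator hits so any rise reflects channel-independent effects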
KCNQ1 sel pot = tests whether KCNQ2 potentiators also act on human KCNQ1; shares compounds with KCNQ2 pot; CHO KCNQ1 stable, FluxOR thallium flux fluorescence; beyond 3SD, as % of vehicle-control signal; activation over 3SD threshold, % at 10 µM; hit rate 28% among 1,200; AID 2283;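 active = fluorescence ratio rise of at least 3 SD of vehicle wells above their mean, in both replicate wells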
KCNQ2 pot conf = rat KCNQ2 channel potentiator confirmation; shares compounds with KCNQ2 pot; CHO-KCNQ2 cells, FluxOR thallium flux fluorescence; potentiation, less the hit threshold, % at 10 µM; hit rate 68% among 1,200;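 active = fluorescence ratio rising 3 SD or more over the vehicle control mean in both replicates, plus primary screen hit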;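 note: peak minus minimum thallium fluorescence divided by baseline after K/Tl stimulus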
Kir21 spec = tests whether KCNQ2 potentiators also affect mouse Kir2.1; shares compounds with KCNQ2 pot; HEK293 Kir2.1, FluxOR thallium flux fluorescence; activity over 3SD threshold, % at 10 µM; hit rate 2% among 1,200;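 active = fluorescence ratio rise of at least 3 SD above the vehicle-control mean, seen in both replicates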
KCNQ2 W236L MoA = rat KCNQ2 W236L mutant potentiation by KCNQ2 potentiators; shares compounds with KCNQ2 pot; CHO KCNQ2-W236L, automated patch clamp current; current increase over 3SD of negative controls (%), hits give high values, % at 25 µM; hit rate 10% among 940;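 active = current increase at least 3 SD of the untreated controls above them in both duplicate recordings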
Hits are given with their value; . = inactive; / = not tested or not shown.

SMILES	KCNQ2 inh	KCNQ2 pot	Kir21 conf inh	HEK293 ctr	others
CC1=C([N+](=O)[O-])C(c2ccc3c(c2)OCO3)N(C)C(=O)N1C (stereo not given)	.	.	/	/
Cc1ccccc1OC(C)C(=O)NCCC1=CCCCC1 (stereo not given)	-5.9	.	38%	.
COc1cc2ncnc(NCCc3ccccc3)c2cc1OC	.	5.4	.	131%	CHO-K1 ctr=11;KCNQ1 sel pot=.;KCNQ2 pot conf=.;Kir21 spec=.
O=c1c2cc(Br)ccc2nc(-c2ccccc2)n1O	.	7.79	.	425.5%	CHO-K1 ctr=.;KCNQ1 sel pot=.;KCNQ2 pot conf=49.5;Kir21 spec=.;KCNQ2 W236L MoA=.
CC(Oc1ccc(Cl)cc1Cl)C(=O)NN=C1CCN(C)CC1 (stereo not given)	.	.	/	/
CC(C)N(C)S(=O)(=O)c1ccc(Cl)c(C(=O)O)c1	.	/	/	/
Cc1cc(C)nc(SCc2ccc(C(=O)N/N=C/c3ccco3)cc2)n1	.	/	/	/
Cc1ccc(F)cc1NC(=O)CCOc1ccccc1	.	/	/	/
c1ccc2c(c1)OC(CCCN1CCCCC1)c1ccccc1S2 (stereo not given)	.	/	49%	.
CC(NC(=O)CC1CCCCC1)c1ccccc1 (stereo not given)	.	5.3	.	.	CHO-K1 ctr=.;KCNQ1 sel pot=.;KCNQ2 pot conf=7.1;Kir21 spec=.;KCNQ2 W236L MoA=.
Cn1c(SCC(=O)N2CCOCC2)nc2c(c1=O)SCC2	.	.	/	/
COc1cc(C(=O)OCC(=O)NC2CCCC2)cc(NC(=O)c2ccco2)c1OC	.	11	.	.	CHO-K1 ctr=.;KCNQ1 sel pot=.;KCNQ2 pot conf=.;Kir21 spec=.
CC(=O)Nc1c(-c2ccccc2)nc2ccc(Cl)cn12	.	/	/	/
CCN(c1ccc(OC)cc1)S(=O)(=O)c1csc(C(=O)N2CCCC2)c1	.	/	/	/
O=C(CN1C(=O)NC2(CCCc3ccccc32)C1=O)c1ccc(Br)cc1 (stereo not given)	.	/	/	/
CCCNC(=S)NC1CC2CCCC(C1)N2Cc1ccc(F)cc1 (stereo not given)	.	.	/	/
Cc1ccc(-c2csc3nnc(SCC(=O)Nc4cccc(C)n4)n23)cc1	.	/	/	/
CCOC(=O)c1c(-c2ccccc2)oc2ccc(O)c(CN3CCCC3)c12	.	/	26%	.
CC1=CC=CC2=NC(=O)CC(C)(C(=O)O)N12 (stereo not given)	.	/	/	/
CSCC[C@H](N)C(=O)N1CCC(C(=O)N[C@H](C(=O)NCc2ccccc2F)C(C)C)CC1	.	.	/	/
Cc1cc(C)c(NC(=O)Nc2ccccc2C)c(Cl)c1	.	.	/	/
COc1ccccc1N=Nc1nc(-c2ccccc2)c(-c2ccccc2)[nH]1	.	/	/	/
N#CC1=C(N)N(c2ccccc2)C(c2cccc([N+](=O)[O-])c2)C1(C#N)C#N (stereo not given)	.	/	59%	72%
Cc1ccc(CNC(=O)CN(C)S(=O)(=O)c2ccc(F)cc2)cc1	.	.	/	/
COc1ccc(NC(=O)NCc2cccnc2)c(OC)c1	.	/	/	/
Cc1ccc(S(=O)(=O)NCCSCc2ccccc2)cc1	.	/	64%	.
CC(C)CN1C(=O)/C(=C/c2cccs2)NC1=S	.	12	.	322%	CHO-K1 ctr=.;KCNQ1 sel pot=.;KCNQ2 pot conf=57;Kir21 spec=.;KCNQ2 W236L MoA=.
CCCCCCCNC(=O)C1(CC2CC(c3cccc(Br)c3)=NO2)CCN(C(=O)c2ccccc2)CC1 (stereo not given)	.	/	/	/
COc1ccc(Oc2c(-c3ccc(O)cc3O)n[nH]c2C)cc1	.	/	61.0%	.
O=C(O)c1cc(-c2ccc(Br)s2)nc2ccccc12	.	/	/	/
